About 700 (0.2%) of roughly 350,000 compounds were called active. The calls are words filed in the database; no cut-off is given here. Only a selection was taken, and actives are over-represented in it overall.

This experiment deals with RecQ-like DNA helicase BLM (Homo sapiens) (UniProt P54132). The experiment can be described thus: qHTS Assay for Inhibitors of Bloom's syndrome helicase (BLM). Format: functional.
Chain of RecQ-like DNA helicase BLM (Homo sapiens) (P54132 whole entry): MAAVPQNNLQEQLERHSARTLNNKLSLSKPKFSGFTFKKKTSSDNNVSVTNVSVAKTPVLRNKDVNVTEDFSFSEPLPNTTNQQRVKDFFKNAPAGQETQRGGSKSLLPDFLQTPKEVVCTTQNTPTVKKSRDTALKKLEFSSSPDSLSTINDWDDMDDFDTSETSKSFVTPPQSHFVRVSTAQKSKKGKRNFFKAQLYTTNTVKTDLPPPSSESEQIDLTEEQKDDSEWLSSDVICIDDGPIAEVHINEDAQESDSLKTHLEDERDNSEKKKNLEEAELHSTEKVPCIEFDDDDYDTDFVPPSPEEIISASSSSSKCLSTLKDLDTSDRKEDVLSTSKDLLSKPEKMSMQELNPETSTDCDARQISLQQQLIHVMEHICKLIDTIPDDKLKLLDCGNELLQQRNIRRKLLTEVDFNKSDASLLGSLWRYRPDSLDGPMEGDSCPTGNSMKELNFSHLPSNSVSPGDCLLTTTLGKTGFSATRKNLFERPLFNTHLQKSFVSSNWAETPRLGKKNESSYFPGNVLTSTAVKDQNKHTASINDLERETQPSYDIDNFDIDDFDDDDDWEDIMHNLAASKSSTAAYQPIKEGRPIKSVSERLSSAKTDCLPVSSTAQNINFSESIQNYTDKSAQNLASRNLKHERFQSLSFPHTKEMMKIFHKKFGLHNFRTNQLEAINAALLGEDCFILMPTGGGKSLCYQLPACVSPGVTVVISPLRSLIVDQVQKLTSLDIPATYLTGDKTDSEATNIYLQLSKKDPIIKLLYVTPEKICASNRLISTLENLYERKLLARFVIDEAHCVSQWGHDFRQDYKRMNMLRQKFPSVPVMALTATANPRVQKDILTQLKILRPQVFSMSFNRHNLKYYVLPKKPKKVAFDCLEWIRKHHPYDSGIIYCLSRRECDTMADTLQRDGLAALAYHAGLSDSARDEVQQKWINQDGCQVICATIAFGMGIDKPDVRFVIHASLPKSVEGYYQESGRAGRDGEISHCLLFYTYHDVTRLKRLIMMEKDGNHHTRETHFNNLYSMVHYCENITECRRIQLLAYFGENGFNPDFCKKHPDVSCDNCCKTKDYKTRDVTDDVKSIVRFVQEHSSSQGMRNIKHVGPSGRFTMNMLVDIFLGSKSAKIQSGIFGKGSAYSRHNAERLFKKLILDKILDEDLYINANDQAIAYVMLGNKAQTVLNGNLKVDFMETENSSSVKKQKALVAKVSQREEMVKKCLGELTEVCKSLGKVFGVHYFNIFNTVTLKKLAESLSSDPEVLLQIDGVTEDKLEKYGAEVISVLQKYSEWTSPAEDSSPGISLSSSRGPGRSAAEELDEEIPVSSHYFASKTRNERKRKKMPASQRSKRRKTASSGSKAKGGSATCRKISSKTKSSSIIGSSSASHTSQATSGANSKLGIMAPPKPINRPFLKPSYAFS
Turning to `Nc1nc(N)c2nc(CNc3ccc(C(=O)N[C@@H](CCC(=O)O)C(=O)O)cc3)cnc2n1`, the Potency is 20 µM (active).

Values taken from ChEMBL document CHEMBL1201862, “PubChem BioAssay data set” (2004).
